{"source": "PubChem BioAssay AID588335", "about": "(The Scripps Research Institute Molecular Screening Center, 2011)", "note": "Screen size: about 360,000 compounds; about 4,500 (1.2%) were called active. Only a selection was taken, and actives are over-represented in it overall. A number with no mark means an inactive call. Rule as the data show it: active = inhibition above about 30%; inactive = the rest."}
{"experiment": "GDH-TPI coupling enzyme inhibitors, primary screen, artefact control for M. tuberculosis FBA inhibitor project, biochemical, absorbance, full deck (AID 588335);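 also: 0% = DMSO wells and 100% = wells lacking the enzyme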", "settings": "GDH-TPI coupled enzyme counterscreen, NADH absorbance; at 4.8 µM; stronger effect = higher value"}
{"compound": "Cc1cccc(N2CCN(C(=O)CCS(=O)(=O)c3ccc4c(c3)NC(=O)C(C)S4)CC2)c1C", "note": "(centres undefined)", "inhibition": "-2.95%"}
{"compound": "CC(C)(C)c1cc[n+](-c2[nH]c(=O)sc2/C=N/N=C(\\[O-])c2ccccc2)cc1", "inhibition": "32.8% (active)"}
{"compound": "N=c1ccccn1Cc1ccccc1", "inhibition": "-9.4%"}
{"compound": "CCC1CCCCN1CCCNC(=O)c1cc2c(Cl)nc3ccccc3c2s1", "note": "(centres undefined)", "inhibition": "0.39%"}
{"compound": "Cc1cc(N(C)C)cc(C)[n+]1[O-]", "inhibition": "-1.57%"}
{"compound": "Cc1ccc(-c2nnc(-n3nnc4ccccc43)c3ccccc23)cc1", "inhibition": "6.42%"}
{"compound": "COC(=O)CSc1nnc(NC(=O)CCc2ccccc2)s1", "inhibition": "3.45%"}
{"compound": "O=C1c2ccccc2-c2ccccc2NC1O", "note": "(centres undefined)", "inhibition": "-4.42%"}
{"compound": "COc1ccccc1/C=C1\\SC(=O)N(CCC(=O)N(C)C2CCS(=O)(=O)C2)C1=O", "note": "(centres undefined)", "inhibition": "26.5%"}
{"compound": "O=C(N/N=C/c1ccc(Br)o1)c1cncc(Br)c1", "inhibition": "33.6% (active)"}
{"compound": "C[C@@H]1O[C@@H](OC[C@H]2O[C@@H](Oc3c(-c4ccc(O)cc4)oc4cc(O)cc(O)c4c3=O)[C@H](O)[C@@H](O)[C@@H]2O)[C@H](O)[C@H](O)[C@H]1O", "inhibition": "17.6%"}
{"compound": "CN(C(=O)CC(NC(=O)c1ccccc1)(c1ccccc1)c1ccccc1)c1ccccc1", "inhibition": "-10.6%"}
{"compound": "COCCCn1c(SCc2cccc(OC)c2)nc2cc(OC)c(OC)cc2c1=N", "inhibition": "-0.63%"}
{"compound": "O=C(N/N=C/c1c(O)n(C2CC2)c(=S)[nH]c1=O)c1ccccc1Cl", "inhibition": "40.6% (active)"}
{"compound": "CCn1c(NC(=O)c2ccccc2)c(-c2cccs2)c(=O)c2ccccc21", "inhibition": "32% (active)"}
{"compound": "Cc1ccc(-c2cc(C(=O)NN)n[nH]2)o1", "inhibition": "-4.43%"}
{"compound": "Cc1ccc(-c2csc(C(C#N)=C(O)CN3CCN(C(=O)c4ccco4)CC3)n2)cc1", "inhibition": "21.6%"}
{"compound": "O=C(CNC(=O)Cc1ccccc1)NCC(=O)OCC(=O)c1ccccc1Cl", "inhibition": "4.58%"}
{"compound": "COc1ccccc1C(=O)Nn1c(-c2cccs2)nc2ccccc2c1=O", "inhibition": "17.9%"}
{"compound": "Cc1ccccc1N1CC(c2nc3ccccc3[nH]2)CC1=O", "note": "(centres undefined)", "inhibition": "2.42%"}
{"compound": "O=C(NCc1ccc2c(c1)OCO2)c1cc2c(s1)CS(=O)(=O)C2", "inhibition": "3.7%"}
{"compound": "COc1ccc(CCn2c(NCCCN3CCOCC3)nc3c2c(=O)[nH]c(=O)n3C)cc1", "inhibition": "2.26%"}
{"compound": "CC(=O)N1C(=O)C2(Nc3ccccc3N2)c2ccccc21", "inhibition": "34.1% (active)"}
{"compound": "CC(=O)Nc1ccc(S(=O)(=O)Nc2nc3n(n2)C(c2ccccc2)CC(=O)N3)cc1", "note": "(centres undefined)", "inhibition": "0.72%"}
{"compound": "O=C(Nc1ccc(OC(F)(F)F)cc1)c1ccc2c(c1)no[n+]2[O-]", "inhibition": "4.41%"}
{"compound": "O=C(CN1CCCCCC1)Nc1c(Cl)cc(Cl)cc1Cl", "inhibition": "3.42%"}
{"compound": "Cc1c(C)c2c(OCC(=O)NCCCO)cc3c(c2oc1=O)CCC(C)(C)O3", "inhibition": "15%"}
{"compound": "CC1(C)CC(O)C(CCC(O)c2ccccc2)C(C)(C)N1", "note": "(centres undefined)", "inhibition": "11.8%"}
{"compound": "Cc1c(Cl)c([N+](=O)[O-])nn1Cc1ccc(C(=O)N/N=C\\c2cc(Cl)ccc2O)o1", "inhibition": "4.27%"}
{"compound": "Cc1cccc(C)c1NC(=S)N(Cc1cccnc1)Cc1ccccc1Cl", "inhibition": "0.63%"}
{"compound": "Cc1csc(CN(C)C(=O)CC2C(=O)NCCN2CC(C)(C)C)n1", "note": "(centres undefined)", "inhibition": "-0.64%"}
{"compound": "CCCCC1S/C(=N/N=C/c2cccs2)NC1=O", "note": "(centres undefined)", "inhibition": "23.8%"}
{"compound": "CN(C(=O)CSc1nc(C2CC2)nc2ccccc12)c1nc(-c2ccccc2)cs1", "inhibition": "8.44%"}
{"compound": "CN1C(=O)c2ccc(NC(=O)c3c(F)c(F)c(F)c(F)c3F)cc2C1=O", "inhibition": "10.2%"}
{"compound": "Cc1ccc(NC(=O)CS(=O)CC(=O)N(c2ccccc2)C(C)C(=O)NC2CCCC2)cc1", "note": "(centres undefined)", "inhibition": "7.17%"}
{"compound": "CC(C)n1c(SCC(=O)Nc2ccccc2N2CCCCC2)nc2c1c(=O)n(C)c(=O)n2C", "inhibition": "2.5%"}
{"compound": "COc1cc(C=NC2CCCCC2)ccc1O", "inhibition": "32.4% (active)"}
{"compound": "CCCCOc1ccc(N(CC(=O)NCC2CCCO2)C(=O)CCC(=O)Nc2cc(C)ccn2)cc1", "note": "(centres undefined)", "inhibition": "12.4%"}
{"compound": "NS(=O)(=O)c1ccc(NC2=CC(c3ccc(F)cc3)N(c3ccc(S(N)(=O)=O)cc3)C2=O)cc1", "note": "(centres undefined)", "inhibition": "4.35%"}
{"compound": "COc1cc(OC)cc(-c2c(-c3ccc(F)cc3)c3cc(-c4ccc5cc[nH]c5c4)ccc3n2C)c1", "inhibition": "43.2% (active)"}
{"compound": "CCn1nc(NC(=O)c2ccco2)c2cc3ccc(C)cc3nc21", "inhibition": "-4.08%"}
{"compound": "CCOc1cc(/C=N/NC(=O)c2c(C)nc3ccc(Cl)cn23)ccc1O", "inhibition": "52.2% (active)"}
{"compound": "O=C(NCc1cccnc1)c1cc(C2CCCCN2C(=O)CCc2ccccc2)on1", "note": "(centres undefined)", "inhibition": "1.83%"}
{"compound": "COc1cc2cc(C(=O)N/N=C/c3cccc(OC)c3OC)[nH]c2cc1OC", "inhibition": "53.6% (active)"}
